Experimental data taken from PubChem BioAssay AID1159580 (chemical genetic matrix, 2015).
Values joined by “and” are separate entries in the source; they are usually repeats but may differ in a detail not shown here. Equal values may be shown once. The whole screen tested about 5,500 compounds, of which about 2,000 (36%) were called active. Roughly 18% stayed inconclusive and do not appear here. Rule as the data show it: active = normalized growth mostly below about 0.91 (no sharp cut-off); inconclusive = no clear call, values can overlap the other calls; inactive = mostly above about 0.92. The list shows a part of the results.

Experiment: chemical genetic growth profiling, strain panel (AID 1159580);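 also: tested at 20 µM; growth read once vehicle control cultures reached saturation at 30 °C; 1 = growth at the plate median or of vehicle wells; lower values mean less growth of the strain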
Conditions: S. cerevisiae deletion strains, growth OD

Measured: normalized growth

O=C(O[C@@H]1Cc2c(O)cc(O)cc2O[C@@H]1c1cc(O)c(=O)c2c(O)c(O)cc([C@H]3Oc4cc(O)cc(O)c4C[C@H]3O)c2c1)c1cc(O)c(O)c(O)c1
active: locus YAL021C, strain ccr4, stronger effect = lower value 0.0928 | locus YAL026C, strain drs2, stronger effect = lower value 0.46 | locus YAL030W, strain snc1, stronger effect = lower value 0.715 | locus YBL061C, strain skt5, stronger effect = lower value 0.531 | locus YBR009C, strain hhf1, stronger effect = lower value 0.556 | locus YBR023C, strain chs3, stronger effect = lower value 0.457 | locus YBR229C, strain ROT2, stronger effect = lower value 0.67 | locus YBR231C, strain swc5, stronger effect = lower value 0.427 | locus YBR279W, strain paf1, stronger effect = lower value 0.549 | locus YCL011C, strain gbp2, stronger effect = lower value 0.62 | locus YCL016C, strain dcc1, stronger effect = lower value 0.765 | locus YCL029C, strain bik1, stronger effect = lower value 0.801 | locus YCL061C, strain MRC1, stronger effect = lower value 0.765 | locus YCL069W, strain vba3, stronger effect = lower value 0.797 | locus YCR088W, strain abp1, stronger effect = lower value 0.911 | locus YDL035C, strain GPR1, stronger effect = lower value 0.224 | locus YDL040C, strain nat1, stronger effect = lower value 0.767 | locus YDL074C, strain BRE1, stronger effect = lower value 0.42 | locus YDL101C, strain DUN1, stronger effect = lower value 0.233 | locus YDL134C, strain PPH21, stronger effect = lower value 0.184 | locus YDL192W, strain arf1, stronger effect = lower value 0.828 | locus YDR069C, strain doa4, stronger effect = lower value 0.116 | locus YDR101C, strain arx1, stronger effect = lower value 0.896 | locus YDR137W, strain rgp1, stronger effect = lower value 0.497 | locus YDR150W, strain NUM1, stronger effect = lower value 0.829 | locus YDR159W, strain sac3, stronger effect = lower value 0.838 | locus YDR162C, strain NBP2, stronger effect = lower value 0.144 | locus YDR195W, strain ref2 0.814 | locus YDR297W, strain sur2, stronger effect = lower value 0.599 | locus YDR318W, strain mcm21, stronger effect = lower value 0.877 | locus YDR334W, strain swr1, stronger effect = lower value 0.571 | locus YDR335W, strain msn5, stronger effect = lower value 0.638 | locus YDR502C, strain sam2, stronger effect = lower value 0.69 | locus YEL003W, strain gim4, stronger effect = lower value 0.659 | locus YEL037C, strain rad23, stronger effect = lower value 0.709 | locus YER015W, strain faa2, stronger effect = lower value 0.292 | locus YER016W, strain bim1, stronger effect = lower value 0.859 | locus YER111C, strain swi4, stronger effect = lower value 0.694 | locus YER155C, strain BEM2 (second series), stronger effect = lower value 0.849 | locus YER155C, strain BEM2, stronger effect = lower value 0.887 | locus YER167W, strain BCK2, stronger effect = lower value 0.78 | locus YFR010W, strain ubp6, stronger effect = lower value 0.63 | locus YGL086W, strain mad1, stronger effect = lower value 0.669 | locus YGL167C, strain pmr1, stronger effect = lower value 0.422 | locus YGL173C, strain kem1, stronger effect = lower value 0.277 | locus YGL240W, strain doc1, stronger effect = lower value 0.81 | locus YGL248W, strain PDE1, stronger effect = lower value 0.474 | locus YGL253W, strain hxk2, stronger effect = lower value 0.588 | locus YGR135W, strain pre9, stronger effect = lower value 0.789 | locus YGR252W, strain gcn5, stronger effect = lower value 0.75 | locus YHR013C, strain ard1, stronger effect = lower value 0.329 | locus YHR027C, strain rpn1, stronger effect = lower value 0.191 | locus YHR129C, strain ARP1, stronger effect = lower value 0.565 | locus YHR142W, strain chs7, stronger effect = lower value 0.532 | locus YHR200W, strain rpn10, stronger effect = lower value 0.845 | locus YIL066C, strain RNR3, stronger effect = lower value 0.153 | locus YIL073C, strain SPO22, stronger effect = lower value 0.198 | locus YJL092W, strain hpr5, stronger effect = lower value 0.882 | locus YJL095W, strain BCK1 (second series), stronger effect = lower value 0.489 | locus YJL129C, strain trk1, stronger effect = lower value 0.829 | locus YJL134W, strain LCB3, stronger effect = lower value 0.825 | locus YJL154C, strain vps35, stronger effect = lower value 0.886 | locus YJL164C, strain tpk1, stronger effect = lower value 0.489 | locus YJL166W, strain qcr8, stronger effect = lower value 0.485 | locus YJL187C, strain SWE1 (second series), stronger effect = lower value 0.13 | locus YJL187C, strain SWE1, stronger effect = lower value 0.604 | locus YJR043C, strain POL32, stronger effect = lower value 0.244
inactive: locus YBR021W, strain FUR4, stronger effect = lower value 0.918 | locus YBR171W, strain sec66, stronger effect = lower value 0.938 | locus YDL005C, strain med2, stronger effect = lower value 0.949 | locus YDL185W, strain tfp1, stronger effect = lower value 0.992 | locus YDR001C, strain nth1, stronger effect = lower value 0.984 | locus YDR388W, stronger effect = lower value 0.93 | locus YDR392W, strain spt3, stronger effect = lower value 0.84 | locus YEL061C, strain CIN8 (second series), stronger effect = lower value 0.936 | locus YER110C, stronger effect = lower value 1.03 | locus YGL078C, strain dbp3, stronger effect = lower value 1.02 | locus YGL227W, strain vid30, stronger effect = lower value 0.991 | locus YHR030C, strain SLT2, stronger effect = lower value 1.01 | locus YHR079C, strain IRE1 (second series), stronger effect = lower value 0.946 | locus YHR079C, strain IRE1, stronger effect = lower value 1.03 | locus YHR094C, strain hxt1, stronger effect = lower value 1.02 | locus YIL125W, strain kgd1, stronger effect = lower value 1.04 | locus YIR030C, strain dcg1, stronger effect = lower value 0.973 | locus YJL115W, strain asf1, stronger effect = lower value 0.947 | locus YJL168C, strain set2, stronger effect = lower value 0.997
0.185 (active) and 0.996 (inactive): locus YJL095W, strain BCK1, stronger effect = lower value
